# Measured values taken from PubChem BioAssay (Tox21).
# Values without a mark were called inactive. Inconclusive results are not listed. Where a call stands in place of a potency, no number is given. Active and inactive are the calls of the source. Unless noted, calls come from the whole dose curve; as a rule, active = well fitted curve in the direction sought with a large enough effect in the repeat runs; inconclusive = weak or mixed curves; inactive = no such curve, though single readings can be large; an effect the other way counts as inactive or inconclusive.
# How the values were obtained:
# [1] = qHTS assay to identify small molecule agonists of the hypoxia (HIF-1) signaling pathway (AID 1224846; active = well fitted activation curve with a large enough effect in the signal ratio in the repeat runs, not every such curve was filed as active; the % refers to the signal ratio)
# Summary of the method: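 Measured by blue/green FRET after loading CCF4-AM: beta-lactamase expressed from a hypoxia response element in ME-180 cells. Test agents were delivered in DMSO and left 17 hrs; cells had been plated 5 hrs earlier in low-serum (0.5% dialyzed FBS) medium.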
# [2] = qHTS assay to identify small molecule agonists of H2AX - cell viability counter screen (AID 1224847; calls by dose curve; note: nearly all actives have a fitted effect of over 30% in size; note: potency is the fitted concentration of half-maximal effect; for activity change, negative = cytotoxicity: top concentration of the series differs between compounds)
# Summary of the method: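 Quantitative HTS viability measurement: CHO-K1 wild-type cells in serum (10% FBS) medium, short 3 hr drug exposure at 37C with 0.76% DMSO, CellTiter-Glo luminescent detection.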
# [3] = qHTS RealTime-Glo MT Cell Viability Assay in HepG2 cells - 24 hour (AID 1224867); note: nearly all actives have a fitted effect of over 50% in size
# Summary of the method: (§1)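 HepG2 cells were seeded at 600 cells/well together with NanoLuc luciferase and a cell-permeant prosubstrate, preincubated 5 h at 37 C/5% CO2, then pin-dosed with compounds in DMSO. Nonlytic luminescence from viable cells was read at each time point.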
# [4] = qHTS RealTime-Glo MT Cell Viability Assay in HEK293 cells - 32 hour (AID 1224868); note: top concentration of the series differs between compounds; nearly all actives have a fitted effect of over 50% in size
# Summary of the method: (§2)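 HEK293 cells were seeded at 600 cells/well together with NanoLuc luciferase and cell-permeant prosubstrate, preincubated 5 h at 37 C/5% CO2, then given compound in DMSO by pintool. Luminescence from viable-cell prosubstrate reduction was read repeatedly over 40 h.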
# [5] = A CellTox Green Cytotoxicity Assay to monitor cytotoxicity in HEK293 cells - 0 hour (AID 1224869); note: nearly all actives have a fitted effect of over 50% in size
# Summary of the method: (§3)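 Each value comes from one timepoint of a single continuous run in which HEK293 cells with CellTox Green were exposed to compound for up to 40 h at 37 C, dye fluorescence rising with cell death.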
# [6] = qHTS RealTime-Glo MT Cell Viability Assay in HepG2 cells - 40 hour (AID 1224870); note: nearly all actives have a fitted effect of over 50% in size
# Summary of the method: (§4)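 Real-time viability: cells seeded at 600 per well together with NanoLuc and cell-permeant prosubstrate, compounds added after 5 h incubation. Luminescence tracked at 0, 8, 16, 24, 32 and 40 h of exposure.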
# [7] = A CellTox Green Cytotoxicity Assay to monitor cytotoxicity in HEK293 cells - 40 hour (AID 1224871); note: nearly all actives have a fitted effect of over 45% in size; note: potency is the fitted concentration of half-maximal effect
# Summary of the method: as §3
# [8] = qHTS RealTime-Glo MT Cell Viability Assay in HEK293 cells - 16 hour (AID 1224872)
# Summary of the method: as §2
# [9] = qHTS RealTime-Glo MT Cell Viability Assay in HepG2 cells - 8 hour (AID 1224873); note: nearly all actives have a fitted effect of over 55% in size
# Summary of the method: as §4
# [10] = qHTS RealTime-Glo MT Cell Viability Assay in HEK293 cells - 40 hour (AID 1224874); conditions: RealTime-Glo luminescence; max response: stronger effect = lower value; note: nearly all actives have a fitted effect of over 50% in size
# Summary of the method: (§5)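 qHTS format; HEK293 cells with NanoLuc/prosubstrate reagent, 37 C/5% CO2 for 5 h pre-dosing; compounds 23 nL in DMSO; luminescence at each time point reflects viable cells.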
# [11] = A CellTox Green Cytotoxicity Assay to monitor cytotoxicity in HEK293 cells - 24 hour (AID 1224875); note: nearly all actives have a fitted effect of over 45% in size; note: potency is the fitted concentration of half-maximal effect; for activity change: series mostly up to about 77 µM
# Summary of the method: as §3
# [12] = A CellTox Green Cytotoxicity Assay to monitor cytotoxicity in HepG2 cells - 16 hour (AID 1224876); note: nearly all actives have a fitted effect of over 45% in size; note: potency is the fitted concentration of half-maximal effect
# Summary of the method: (§6)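 Continuous culture of HepG2 cells with a membrane-impermeant DNA dye; rising fluorescence marks dead cells. Compound exposure lasted up to 40 h at 37 C, with reads every 8 h from 0 h.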
# [13] = qHTS RealTime-Glo MT Cell Viability Assay in HepG2 cells - 32 hour (AID 1224877); note: nearly all actives have a fitted effect of over 55% in size
# Summary of the method: as §1
# [14] = A CellTox Green Cytotoxicity Assay to monitor cytotoxicity in HepG2 cells - 24 hour (AID 1224878); note: nearly all actives have a fitted effect of over 45% in size; note: potency is the fitted concentration of half-maximal effect
# Summary of the method: as §6
# [15] = A CellTox Green Cytotoxicity Assay to monitor cytotoxicity in HepG2 cells - 40 hour (AID 1224879); note: nearly all actives have a fitted effect of over 40% in size; note: potency is the fitted concentration of half-maximal effect
# Summary of the method: as §6
# [16] = qHTS RealTime-Glo MT Cell Viability Assay in HEK293 cells - 0 hour (AID 1224880)
# Summary of the method: as §5
# [17] = A CellTox Green Cytotoxicity Assay to monitor cytotoxicity in HEK293 cells - 32 hour (AID 1224881); note: nearly all actives have a fitted effect of over 40% in size
# Summary of the method: as §3
# [18] = A CellTox Green Cytotoxicity Assay to monitor cytotoxicity in HepG2 cells - 0 hour (AID 1224882); note: nearly all actives have a fitted effect of over 35% in size
# Summary of the method: as §6
smiles,measurement,setting,value
COc1ccc(C#N)cc1,outcome,[1],inactive
same,Potency,[2],inactive
same,Potency,[3],inactive
same,Potency,[4],inactive
same,Potency,[5],inactive
same,Potency,[6],inactive
same,Potency,[7],inactive
same,Potency,[8],inactive
same,Potency,[9],inactive
same,max response,[10],-13.1%
same,Potency,[11],inactive
same,Potency,[12],inactive
same,Potency,[13],inactive
same,Potency,[14],inactive
same,Potency,[15],inactive
same,Potency,[16],inactive
same,Potency,[17],inactive
same,Potency,[18],inactive
Cc1cc(=O)[nH]c(=O)[nH]1,outcome,[1],inactive
same,Potency,[2],inactive
same,Potency,[3],inactive
same,Potency,[4],inactive
same,Potency,[5],inactive
same,Potency,[6],inactive
same,Potency,[7],inactive
same,Potency,[8],inactive
same,Potency,[9],inactive
same,Potency,[11],inactive
same,Potency,[14],inactive
same,Potency,[15],inactive
same,Potency,[16],inactive
same,Potency,[17],inactive
same,Potency,[18],inactive
CCOCN(C(=O)CS(=O)(=O)O)c1c(C)cccc1CC,outcome,[1],inactive
same,Potency,[2],inactive
same,Potency,[3],inactive
same,Potency,[4],inactive
same,Potency,[5],inactive
same,Potency,[7],inactive
same,Potency,[8],inactive
same,Potency,[9],inactive
same,max response,[10],8.02%
same,Potency,[11],inactive
same,Potency,[12],inactive
same,Potency,[13],inactive
same,Potency,[14],inactive
same,Potency,[15],inactive
same,Potency,[16],inactive
same,Potency,[17],inactive
same,Potency,[18],inactive
O=C(O)CC(=O)O,outcome,[1],inactive
same,Potency,[2],inactive
same,Potency,[3],inactive
same,Potency,[4],inactive
same,Potency,[5],inactive
same,Potency,[6],inactive
same,Potency,[7],inactive
same,Potency,[8],inactive
same,Potency,[9],inactive
same,max response,[10],11.5%
same,Potency,[11],inactive
same,Potency,[12],inactive
same,Potency,[14],inactive
same,Potency,[15],inactive
same,Potency,[16],inactive
same,Potency,[17],inactive
same,Potency,[18],inactive
CC1CCCCC1,outcome,[1],inactive
same,Potency,[2],inactive
same,Potency,[3],inactive
same,Potency,[4],inactive
same,Potency,[5],inactive
same,Potency,[6],inactive
same,Potency,[7],inactive
same,Potency,[8],inactive
same,max response,[10],5.61%
same,Potency,[11],inactive
same,Potency,[12],inactive
same,Potency,[13],inactive
same,Potency,[14],inactive
same,Potency,[15],inactive
same,Potency,[16],inactive
same,Potency,[17],inactive
same,Potency,[18],inactive
COc1ccccc1C=O,outcome,[1],inactive
same,Potency,[2],inactive
same,Potency,[3],inactive
same,Potency,[4],inactive
same,Potency,[5],inactive
same,Potency,[7],inactive
same,Potency,[8],inactive
same,Potency,[11],inactive
same,Potency,[13],inactive
same,Potency,[14],inactive
same,Potency,[15],inactive
same,Potency,[16],inactive
same,Potency,[17],inactive
same,Potency,[18],inactive
CC(=O)O[C@@H]1C[C@@H]2CC[C@@]1(C)C2(C)C,outcome,[1],inactive
same,Potency,[2],inactive
same,Potency,[3],inactive
same,Potency,[4],inactive
same,Potency,[5],inactive
same,Potency,[6],inactive
same,Potency,[7],inactive
same,Potency,[8],inactive
same,Potency,[9],inactive
same,max response,[10],0.199%
same,Potency,[11],inactive
same,Potency,[12],inactive
same,Potency,[13],inactive
same,Potency,[14],inactive
same,Potency,[15],inactive
same,Potency,[16],inactive
same,Potency,[17],inactive
same,Potency,[18],inactive
OCCN1CN(CCO)CN(CCO)C1,outcome,[1],inactive
same,Potency,[2],inactive
same,Potency,[3],inactive
same,Potency,[4],inactive
same,Potency,[5],inactive
same,Potency,[7],inactive
same,Potency,[9],inactive
same,Potency,[11],inactive
same,Potency,[12],inactive
same,Potency,[13],inactive
same,Potency,[14],inactive
same,Potency,[15],inactive
same,Potency,[16],inactive
CCc1ccc(O)c(C(C)(C)C)c1,outcome,[1],inactive
same,Potency,[2],101 µM (active)
same,Potency,[3],inactive
same,Potency,[4],inactive
same,Potency,[5],inactive
same,Potency,[6],inactive
same,Potency,[7],38.9 µM (active)
same,Potency,[8],inactive
same,max response,[10],-13.3%
same,Potency,[11],43.6 µM (active)
same,Potency,[12],43.6 µM (active)
same,Potency,[14],38.9 µM (active)
same,Potency,[15],38.9 µM (active)
same,Potency,[16],inactive
same,Potency,[18],inactive
O=C=NCc1cccc(CN=C=O)c1,activation,[1],-0.762% [at 15.8 µM]
same,"activity change, negative = cytotoxicity",[2],1.36% [at 31.6 µM]
same,"activity change, negative = cytotoxicity",[3],1.03% [at 15.8 µM]
same,"activity change, negative = cytotoxic",[4],6.09% [at 15.8 µM]
same,cytotoxicity,[5],-8.38% [at 15.8 µM]
same,"activity change, negative = cytotoxic",[6],0.58% [at 15.8 µM]
same,cytotoxicity increase,[7],-14.1% [at 15.8 µM]
same,"activity change, negative = cytotoxicity",[8],2.12% [at 15.8 µM]
same,"viability change, negative = cytotoxic",[9],3.05% [at 15.8 µM]
same,max response,[10],3.93%
same,activity change,[11],"-11.7% [at 15.8 µM, stronger effect = higher value]"
same,"activity change, negative = cytotoxic",[13],0.5% [at 15.8 µM]
same,cytotoxicity,[14],0.14% [at 15.8 µM]
same,cytotoxicity increase,[15],-0.536% [at 15.8 µM]
same,"activity change, negative = cytotoxicity",[16],5.7% [at 15.8 µM]
same,cytotoxicity increase,[17],-11.9% [at 15.8 µM]
same,cytotoxicity,[18],0.25% [at 15.8 µM]
CC(C)=CC1CC(C)CCO1 (stereo not drawn),outcome,[1],inactive
same,Potency,[2],inactive
same,Potency,[3],inactive
same,Potency,[4],inactive
same,Potency,[5],inactive
same,Potency,[6],inactive
same,Potency,[7],inactive
same,Potency,[8],inactive
same,Potency,[9],inactive
same,max response,[10],2.02%
same,Potency,[11],inactive
same,Potency,[12],inactive
same,Potency,[13],inactive
same,Potency,[14],inactive
same,Potency,[15],inactive
same,Potency,[16],inactive
same,Potency,[18],inactive
